# Assay results reported in PubChem BioAssay (Tox21).
# Records with an inconclusive call do not appear. Where a call stands in place of a potency, no number is given. Activity calls are given as the source filed them. Calls follow the shape of the dose curve; as a rule, active = well fitted curve in the direction sought with a large enough effect in the repeat runs; inconclusive = weak or mixed curves; inactive = no such curve, though single readings can be large; an effect the other way counts as inactive or inconclusive.
# Target: Cytochrome P450 1A2 (Homo sapiens) (UniProt P05177)
# Test: Cytochrome P450 Family 1 Subfamily A Member 2 (CYP1A2) small molecule antagonists: luciferase reporter qHTS assay (AID 1671199)
# Conditions: P450-Glo CYP1A2 enzyme, luciferin luminescence, 1 h; series mostly up to 115 µM
# How it was run: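 Read-out is luminescence from luciferin detection reagent (20 min) proportional to CYP1A2 activity; compounds in DMSO preincubated 10 min with enzyme and proluciferin substrate, then NADPH regeneration solution, 1 h, room temperature.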
# Also: nearly all actives have a fitted effect of over 50% in size.
# Potency is read from the fitted curve at half-maximal effect.
# Chain of Cytochrome P450 1A2 (Homo sapiens) (P05177 whole entry, looked up): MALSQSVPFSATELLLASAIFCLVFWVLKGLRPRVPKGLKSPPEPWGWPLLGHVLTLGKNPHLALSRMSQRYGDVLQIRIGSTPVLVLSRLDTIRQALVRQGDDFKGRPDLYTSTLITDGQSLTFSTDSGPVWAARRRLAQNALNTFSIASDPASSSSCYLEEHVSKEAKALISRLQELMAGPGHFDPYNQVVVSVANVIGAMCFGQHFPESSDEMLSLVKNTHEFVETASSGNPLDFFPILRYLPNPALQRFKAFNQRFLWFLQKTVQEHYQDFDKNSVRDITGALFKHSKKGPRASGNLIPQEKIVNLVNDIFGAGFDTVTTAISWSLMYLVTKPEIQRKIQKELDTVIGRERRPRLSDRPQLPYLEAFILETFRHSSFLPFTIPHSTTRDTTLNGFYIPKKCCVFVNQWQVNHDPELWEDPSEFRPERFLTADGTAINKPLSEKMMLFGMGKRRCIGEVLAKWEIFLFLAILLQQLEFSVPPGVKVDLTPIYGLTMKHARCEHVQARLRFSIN
Compound,Potency,"activity change, negative = inhibition"
CC(C(=O)O)c1ccc2c(c1)Cc1cccnc1O2 (centres undefined),inactive,
Nc1ccccc1Nc1ccccc1,7.12 µM (active),
C=CC(C)(O)CC/C=C(/C)CCC=C(C)C (centres undefined),39.9 µM (active),
Cc1ccc(Cl)c(OCC(O)CNC(C)(C)C)c1 (centres undefined),inactive,
CC(C)(C)c1cc(C=O)cc(C(C)(C)C)c1O,inactive,
CCCCCCCCCCCCCCCCCCCl,,-4.9% [at 10.5 µM] (inactive)
CCc1ccc(C(=O)C(C)CN2CCCCC2)cc1 (centres undefined),inactive,
O=C(OCCOCCOCCOC(=O)c1ccccc1)c1ccccc1,17.8 µM (active),
O=C(O)CCc1nc2ccccc2[nH]1,inactive,
CCc1c(C)[nH]c2c1C(=O)C(CN1CCOCC1)CC2 (centres undefined),inactive,
CC(C)C/C=C(\C=O)c1ccccc1,39.9 µM (active),
c1ccc(CN(Cc2ccccc2)Cc2ccccc2)cc1,20 µM (active),
O=C(Cl)c1ccc(F)c(Cl)c1,inactive,
C[C@]12CCC(=O)C=C1[C@@H]1C[C@@H]1[C@H]1[C@@H]3[C@@H]4C[C@@H]4[C@@]4(CCC(=O)O4)[C@@]3(C)CC[C@@H]12,inactive,
O=C1OC(=O)C2CC=CCC12 (centres undefined),inactive,
CC(C)Oc1ccccc1O,inactive,
COC(=O)c1cc(Cl)ccc1[N+](=O)[O-],7.96 µM (active),
Cc1cc(N)n(-c2ccccc2)n1,39.9 µM (active),
CC(C)=CCCC(C)C=O (centres undefined),inactive,
O=C(O)c1ccc2c(c1)nc(C(=O)NC1CCN(C3CC3)CC1)n2Cc1cc(-c2ccc(Cl)s2)on1,,0.996% [at 23.6 µM] (inactive)
O=C(O)c1ccc2cc(O)ccc2c1,inactive,
O=C1c2ccccc2C(=O)C1c1ccc2cc(S(=O)(=O)O)cc(S(=O)(=O)O)c2n1,43.2 µM (active),
COC(=O)/C=C/C(C)=C\C=C\C(C)=C\C=C\C=C(C)\C=C\C=C(C)\C=C\C(=O)O,inactive,
CC(=O)OCC(=O)[C@@]1(O)CC[C@H]2[C@@H]3CCC4=CC(=O)C=C[C@]4(C)[C@@]3(F)[C@@H](O)C[C@@]21C,inactive,
N#Cc1ccc(CC(=O)c2cccc(C(F)(F)F)c2)cc1,25.2 µM (active),
CC1(COc2ccc(CC3SC(=O)NC3=O)cc2)CCCCC1 (centres undefined),inactive,
Cc1ccc2ccccc2c1[N+](=O)[O-],2.52 µM (active),
C[C@H]1C[C@H]2[C@@H]3CCC4=CC(=O)C=C[C@]4(C)[C@@]3(F)[C@@H](O)C[C@]2(C)[C@@]1(O)C(=O)COP(=O)(O)O,inactive,
CO[C@@H]1[C@@H](O[C@@H]2O[C@H](C)[C@@H](O[C@H]3C[C@@](C)(O)[C@@H](O)[C@H](C)O3)[C@H](N(C)C)[C@H]2O)[C@@H](CC=O)C[C@@H](C)[C@@H](O[C@@H]2CC[C@H](N(C)C)[C@@H](C)O2)/C=C/C=C/C[C@@H](C)OC(=O)C[C@H]1OC(C)=O,inactive,
O=C(N[C@@H](Cc1ccccc1)[C@@H](O)C(=O)N1C[C@@H](O)[C@@H](O)C1)c1cc2cc(Cl)ccc2[nH]1,28.3 µM (active),

# Target: Voltage-gated inwardly rectifying potassium channel KCNH2 (Homo sapiens) (UniProt Q12809)
# Test: Human Ether-a-go-go-Related Gene (hERG) channel small molecule antagonists: fluorescence cell-based qHTS assay (AID 1671200);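 as to activity change, negative = inhibition: hERG-expressing U2OS cells given a thallium stimulus after FluxOR II dye loading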
# Conditions: hERG-U2OS cells, FluxOR thallium flux fluorescence; series mostly up to 76.8 µM
# How it was run: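 Fluorescence at 540 nm emission (480 nm excitation) was recorded kinetically for 2 min at 1-second intervals once the thallium-containing stimulus reached cells previously loaded with FluxOR II dye.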
# Chain of Voltage-gated inwardly rectifying potassium channel KCNH2 (Homo sapiens) (Q12809 whole entry, looked up): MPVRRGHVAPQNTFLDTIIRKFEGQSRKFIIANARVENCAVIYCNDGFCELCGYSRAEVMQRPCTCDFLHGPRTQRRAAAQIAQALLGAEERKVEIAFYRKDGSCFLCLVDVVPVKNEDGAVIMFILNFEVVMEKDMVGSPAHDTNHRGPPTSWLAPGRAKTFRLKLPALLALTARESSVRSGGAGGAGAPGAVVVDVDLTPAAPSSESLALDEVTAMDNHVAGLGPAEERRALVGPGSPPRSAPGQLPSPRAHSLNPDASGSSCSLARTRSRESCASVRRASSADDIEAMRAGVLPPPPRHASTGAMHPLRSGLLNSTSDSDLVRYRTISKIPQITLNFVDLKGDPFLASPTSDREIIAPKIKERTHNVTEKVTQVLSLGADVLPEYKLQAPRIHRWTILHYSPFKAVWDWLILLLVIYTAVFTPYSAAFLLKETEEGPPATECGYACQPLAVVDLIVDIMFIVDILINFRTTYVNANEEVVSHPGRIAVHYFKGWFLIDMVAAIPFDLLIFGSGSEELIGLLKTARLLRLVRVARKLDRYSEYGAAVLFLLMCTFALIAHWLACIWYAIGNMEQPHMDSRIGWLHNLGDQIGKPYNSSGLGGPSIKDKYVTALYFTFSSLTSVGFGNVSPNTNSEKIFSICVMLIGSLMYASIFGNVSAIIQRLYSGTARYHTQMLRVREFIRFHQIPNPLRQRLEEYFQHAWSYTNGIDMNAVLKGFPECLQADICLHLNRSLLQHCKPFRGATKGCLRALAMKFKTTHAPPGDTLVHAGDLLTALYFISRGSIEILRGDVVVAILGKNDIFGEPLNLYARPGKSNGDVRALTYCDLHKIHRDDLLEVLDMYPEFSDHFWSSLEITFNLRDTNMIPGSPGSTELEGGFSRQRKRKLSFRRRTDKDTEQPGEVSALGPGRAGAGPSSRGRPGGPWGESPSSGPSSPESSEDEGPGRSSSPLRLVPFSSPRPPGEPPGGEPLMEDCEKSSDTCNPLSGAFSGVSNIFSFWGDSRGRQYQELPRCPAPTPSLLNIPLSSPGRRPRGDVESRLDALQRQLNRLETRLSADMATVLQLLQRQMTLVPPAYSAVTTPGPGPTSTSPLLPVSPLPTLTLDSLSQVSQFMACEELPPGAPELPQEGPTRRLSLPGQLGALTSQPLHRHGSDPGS
Compound,Potency,"activity change, negative = inhibition"
CC(C(=O)O)c1ccc2c(c1)Cc1cccnc1O2 (centres undefined),inactive,
Nc1ccccc1Nc1ccccc1,inactive,
O=S(=O)(O)c1cc(Cl)c(Cl)cc1Cl,inactive,
C=CC(=O)NC(C)(C)C,inactive,
C=CC(C)(O)CC/C=C(/C)CCC=C(C)C (centres undefined),inactive,
CC(C)(C)c1cc(C=O)cc(C(C)(C)C)c1O,inactive,
C(/C=C/C=C/Nc1ccccc1)=Nc1ccccc1,inactive,
CCCCCCCCCCCCCCCCCCCl,,6.07% [at 6.97 µM] (inactive)
C=C[Si]1(C)O[Si](C)(C=C)O[Si](C)(C=C)O[Si](C)(C=C)O1 (centres undefined),inactive,
CCc1ccc(C(=O)C(C)CN2CCCCC2)cc1 (centres undefined),inactive,
O=C(OCCOCCOCCOC(=O)c1ccccc1)c1ccccc1,inactive,
O=C(O)CCc1nc2ccccc2[nH]1,inactive,
CCc1c(C)[nH]c2c1C(=O)C(CN1CCOCC1)CC2 (centres undefined),inactive,
c1ccc(CN(Cc2ccccc2)Cc2ccccc2)cc1,24.5 µM (active),
O=C(Cl)c1ccc(F)c(Cl)c1,inactive,
C[C@]12CCC(=O)C=C1[C@@H]1C[C@@H]1[C@H]1[C@@H]3[C@@H]4C[C@@H]4[C@@]4(CCC(=O)O4)[C@@]3(C)CC[C@@H]12,inactive,
CC(C)Oc1ccccc1O,inactive,
c1ccc(-c2ccc(-c3ccccc3)cc2)cc1,,1.54% [at 15.8 µM] (inactive)
COC(=O)c1cc(Cl)ccc1[N+](=O)[O-],inactive,
CC(C)=CCCC(C)C=O (centres undefined),inactive,
O=C(O)c1ccc2c(c1)nc(C(=O)NC1CCN(C3CC3)CC1)n2Cc1cc(-c2ccc(Cl)s2)on1,,-1.6% [at 15.8 µM] (inactive)
O=C(O)c1ccc2cc(O)ccc2c1,inactive,
O=C1c2ccccc2C(=O)C1c1ccc2cc(S(=O)(=O)O)cc(S(=O)(=O)O)c2n1,inactive,
CC(=O)OCC(=O)[C@@]1(O)CC[C@H]2[C@@H]3CCC4=CC(=O)C=C[C@]4(C)[C@@]3(F)[C@@H](O)C[C@@]21C,inactive,
N#Cc1ccc(CC(=O)c2cccc(C(F)(F)F)c2)cc1,27.5 µM (active),
Cc1ccc2ccccc2c1[N+](=O)[O-],inactive,
CO[C@@H]1[C@@H](O[C@@H]2O[C@H](C)[C@@H](O[C@H]3C[C@@](C)(O)[C@@H](O)[C@H](C)O3)[C@H](N(C)C)[C@H]2O)[C@@H](CC=O)C[C@@H](C)[C@@H](O[C@@H]2CC[C@H](N(C)C)[C@@H](C)O2)/C=C/C=C/C[C@@H](C)OC(=O)C[C@H]1OC(C)=O,inactive,
O=C(N[C@@H](Cc1ccccc1)[C@@H](O)C(=O)N1C[C@@H](O)[C@@H](O)C1)c1cc2cc(Cl)ccc2[nH]1,inactive,
CCC(C(=O)O)c1ccc(N2Cc3ccccc3C2=O)cc1 (centres undefined),inactive,
